According to the supplement of paper PMC11732987, “Enantioselective OTUD7B fragment discovery through chemoproteomics screening and high-throughput optimisation” (Communications Chemistry, 2025):

Tests used:
Test in all cases: log2 ratio of Biotin-Ahx-Ub-VS probe labelling (fragment/DMSO); higher = less target engagement (more negative = stronger competition), active = hit call of the paper (q ≤ 0.05, log2 ratio ≤ -1)
Conditions in all cases: compound concentration: 200 uM; treatment time: 3 h
[1] = biological target: T1, USP19 (UniProt O94966)
T1 sequence (whole entry): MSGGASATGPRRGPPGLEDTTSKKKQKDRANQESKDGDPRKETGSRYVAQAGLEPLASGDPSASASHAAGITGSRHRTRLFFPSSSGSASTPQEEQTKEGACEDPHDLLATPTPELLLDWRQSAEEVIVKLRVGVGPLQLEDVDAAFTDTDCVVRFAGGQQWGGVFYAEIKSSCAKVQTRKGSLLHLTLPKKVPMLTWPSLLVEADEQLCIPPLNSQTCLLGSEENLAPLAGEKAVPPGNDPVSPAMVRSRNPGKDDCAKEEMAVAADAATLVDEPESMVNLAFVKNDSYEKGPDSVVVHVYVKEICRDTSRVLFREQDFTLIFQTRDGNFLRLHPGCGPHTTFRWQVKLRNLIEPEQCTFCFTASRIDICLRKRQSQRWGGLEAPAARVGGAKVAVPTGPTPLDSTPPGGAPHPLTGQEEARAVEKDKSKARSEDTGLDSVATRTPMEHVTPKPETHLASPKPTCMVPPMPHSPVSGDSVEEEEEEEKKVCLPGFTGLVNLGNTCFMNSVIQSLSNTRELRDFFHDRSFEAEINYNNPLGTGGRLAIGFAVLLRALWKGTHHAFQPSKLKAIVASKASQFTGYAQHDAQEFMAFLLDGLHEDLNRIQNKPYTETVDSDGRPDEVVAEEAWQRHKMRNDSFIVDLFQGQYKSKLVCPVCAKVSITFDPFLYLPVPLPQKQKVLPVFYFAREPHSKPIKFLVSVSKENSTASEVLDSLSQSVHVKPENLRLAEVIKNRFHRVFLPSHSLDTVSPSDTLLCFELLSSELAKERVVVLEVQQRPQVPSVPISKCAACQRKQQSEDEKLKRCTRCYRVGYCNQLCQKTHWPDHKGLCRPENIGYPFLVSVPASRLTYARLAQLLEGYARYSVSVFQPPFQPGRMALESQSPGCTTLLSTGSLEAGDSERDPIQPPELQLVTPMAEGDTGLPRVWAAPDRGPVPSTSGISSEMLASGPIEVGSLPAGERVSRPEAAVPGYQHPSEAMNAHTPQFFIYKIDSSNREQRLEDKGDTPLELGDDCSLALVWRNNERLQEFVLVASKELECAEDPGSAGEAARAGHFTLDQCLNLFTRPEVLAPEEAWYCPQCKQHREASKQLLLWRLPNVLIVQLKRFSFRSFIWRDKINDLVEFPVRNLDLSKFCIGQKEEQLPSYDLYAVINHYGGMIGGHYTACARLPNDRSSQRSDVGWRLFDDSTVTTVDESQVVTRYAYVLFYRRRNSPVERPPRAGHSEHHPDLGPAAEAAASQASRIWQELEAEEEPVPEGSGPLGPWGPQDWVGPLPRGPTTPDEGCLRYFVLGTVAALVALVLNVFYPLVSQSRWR
Method in brief: (§1)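 The table lists average log2 ratios of fragment over vehicle, from an unpaired t-test on global-median-normalised Spectronaut label-free quantities. Proteins with ≥2 unique peptides were used. Samples were HEK293T lysate (495 µg) treated in triplicate with fragment at 200 µM or vehicle for 3 h, then with Biotin-Ahx-Ub-VS (0.5 µM final) for 1 h, with labelled DUBs NeutrAvidin-enriched and run by diaPASEF LC-MS/MS.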

[2] = biological target: T2, USP22 (UniProt Q9UPT9)
T2 sequence (whole entry): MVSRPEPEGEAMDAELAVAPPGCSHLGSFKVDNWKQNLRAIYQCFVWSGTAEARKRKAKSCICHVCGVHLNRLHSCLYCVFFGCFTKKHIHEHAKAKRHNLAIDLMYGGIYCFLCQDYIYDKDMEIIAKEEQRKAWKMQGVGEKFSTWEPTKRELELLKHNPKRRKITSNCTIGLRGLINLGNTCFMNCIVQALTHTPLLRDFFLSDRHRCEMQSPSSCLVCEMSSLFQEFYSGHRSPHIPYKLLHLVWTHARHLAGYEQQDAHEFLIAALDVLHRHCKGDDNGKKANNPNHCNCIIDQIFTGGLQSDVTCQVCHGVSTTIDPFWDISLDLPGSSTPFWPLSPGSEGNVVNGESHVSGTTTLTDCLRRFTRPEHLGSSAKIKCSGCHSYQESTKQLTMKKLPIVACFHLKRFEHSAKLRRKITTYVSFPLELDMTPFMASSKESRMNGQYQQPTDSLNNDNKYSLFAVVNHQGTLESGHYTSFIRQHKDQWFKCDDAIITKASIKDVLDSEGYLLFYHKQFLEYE
Method in brief: as §1

[3] = biological target: USP24 (UniProt Q9UPU5)
Method in brief: as §1

[4] = biological target: T3, USP25 (UniProt Q9UHP3)
T3 sequence (whole entry): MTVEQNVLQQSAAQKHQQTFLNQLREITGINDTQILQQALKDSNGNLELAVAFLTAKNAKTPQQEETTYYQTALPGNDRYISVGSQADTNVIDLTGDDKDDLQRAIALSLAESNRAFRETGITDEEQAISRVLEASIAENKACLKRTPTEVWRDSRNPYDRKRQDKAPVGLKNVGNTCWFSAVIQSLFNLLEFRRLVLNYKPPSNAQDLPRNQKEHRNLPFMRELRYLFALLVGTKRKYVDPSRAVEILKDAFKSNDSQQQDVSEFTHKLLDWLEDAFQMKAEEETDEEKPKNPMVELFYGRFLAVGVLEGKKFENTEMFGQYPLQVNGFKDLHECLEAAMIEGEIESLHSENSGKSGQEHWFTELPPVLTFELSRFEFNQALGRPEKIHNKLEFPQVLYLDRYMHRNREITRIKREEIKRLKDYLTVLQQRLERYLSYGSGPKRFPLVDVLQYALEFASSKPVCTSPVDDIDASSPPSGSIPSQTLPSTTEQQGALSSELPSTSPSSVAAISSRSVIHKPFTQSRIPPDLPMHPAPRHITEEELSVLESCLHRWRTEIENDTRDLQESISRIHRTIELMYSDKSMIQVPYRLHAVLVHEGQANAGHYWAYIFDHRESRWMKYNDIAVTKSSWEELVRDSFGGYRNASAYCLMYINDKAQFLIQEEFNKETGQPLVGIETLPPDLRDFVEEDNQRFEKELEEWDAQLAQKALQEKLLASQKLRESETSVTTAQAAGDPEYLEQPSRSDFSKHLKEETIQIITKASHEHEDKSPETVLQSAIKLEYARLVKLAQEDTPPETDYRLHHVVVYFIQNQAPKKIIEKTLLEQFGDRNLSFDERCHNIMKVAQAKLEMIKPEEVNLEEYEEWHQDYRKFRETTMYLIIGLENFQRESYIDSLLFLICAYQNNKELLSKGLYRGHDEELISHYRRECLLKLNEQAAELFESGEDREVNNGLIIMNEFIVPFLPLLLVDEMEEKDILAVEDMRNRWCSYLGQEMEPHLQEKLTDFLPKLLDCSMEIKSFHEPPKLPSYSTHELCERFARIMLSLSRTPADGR
Method in brief: as §1

[5] = biological target: T4, USP28 (UniProt Q96RU2)
T4 sequence (whole entry): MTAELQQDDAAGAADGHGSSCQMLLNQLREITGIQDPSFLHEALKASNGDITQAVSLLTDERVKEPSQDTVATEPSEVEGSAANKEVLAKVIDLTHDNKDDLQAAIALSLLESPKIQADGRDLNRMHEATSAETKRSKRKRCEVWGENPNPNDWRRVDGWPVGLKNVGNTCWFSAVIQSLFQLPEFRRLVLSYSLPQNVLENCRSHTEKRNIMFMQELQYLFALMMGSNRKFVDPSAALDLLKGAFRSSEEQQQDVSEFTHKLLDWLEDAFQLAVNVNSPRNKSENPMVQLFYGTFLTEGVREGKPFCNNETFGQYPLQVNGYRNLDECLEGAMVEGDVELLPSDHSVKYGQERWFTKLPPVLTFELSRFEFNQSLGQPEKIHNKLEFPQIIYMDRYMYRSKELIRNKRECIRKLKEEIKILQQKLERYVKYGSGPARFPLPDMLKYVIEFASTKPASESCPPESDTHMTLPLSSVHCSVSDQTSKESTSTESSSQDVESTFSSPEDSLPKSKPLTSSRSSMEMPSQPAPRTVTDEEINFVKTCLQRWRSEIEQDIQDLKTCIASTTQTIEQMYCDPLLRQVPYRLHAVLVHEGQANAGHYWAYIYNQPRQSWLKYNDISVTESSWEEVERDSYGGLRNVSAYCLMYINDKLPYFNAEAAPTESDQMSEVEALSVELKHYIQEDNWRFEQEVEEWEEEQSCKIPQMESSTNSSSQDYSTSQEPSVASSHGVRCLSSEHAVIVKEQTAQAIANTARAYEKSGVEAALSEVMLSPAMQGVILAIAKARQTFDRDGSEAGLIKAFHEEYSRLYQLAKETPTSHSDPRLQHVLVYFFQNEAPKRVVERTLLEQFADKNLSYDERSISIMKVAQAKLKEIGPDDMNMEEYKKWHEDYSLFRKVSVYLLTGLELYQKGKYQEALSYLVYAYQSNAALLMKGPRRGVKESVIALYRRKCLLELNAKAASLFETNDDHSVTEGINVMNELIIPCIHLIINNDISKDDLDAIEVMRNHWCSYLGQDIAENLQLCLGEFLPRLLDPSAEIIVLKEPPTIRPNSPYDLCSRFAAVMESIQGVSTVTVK
Method in brief: as §1

Measured: log2 ratio of Biotin-Ahx-Ub-VS probe labelling

Sequence of USP24 (Q9UPU5 whole entry): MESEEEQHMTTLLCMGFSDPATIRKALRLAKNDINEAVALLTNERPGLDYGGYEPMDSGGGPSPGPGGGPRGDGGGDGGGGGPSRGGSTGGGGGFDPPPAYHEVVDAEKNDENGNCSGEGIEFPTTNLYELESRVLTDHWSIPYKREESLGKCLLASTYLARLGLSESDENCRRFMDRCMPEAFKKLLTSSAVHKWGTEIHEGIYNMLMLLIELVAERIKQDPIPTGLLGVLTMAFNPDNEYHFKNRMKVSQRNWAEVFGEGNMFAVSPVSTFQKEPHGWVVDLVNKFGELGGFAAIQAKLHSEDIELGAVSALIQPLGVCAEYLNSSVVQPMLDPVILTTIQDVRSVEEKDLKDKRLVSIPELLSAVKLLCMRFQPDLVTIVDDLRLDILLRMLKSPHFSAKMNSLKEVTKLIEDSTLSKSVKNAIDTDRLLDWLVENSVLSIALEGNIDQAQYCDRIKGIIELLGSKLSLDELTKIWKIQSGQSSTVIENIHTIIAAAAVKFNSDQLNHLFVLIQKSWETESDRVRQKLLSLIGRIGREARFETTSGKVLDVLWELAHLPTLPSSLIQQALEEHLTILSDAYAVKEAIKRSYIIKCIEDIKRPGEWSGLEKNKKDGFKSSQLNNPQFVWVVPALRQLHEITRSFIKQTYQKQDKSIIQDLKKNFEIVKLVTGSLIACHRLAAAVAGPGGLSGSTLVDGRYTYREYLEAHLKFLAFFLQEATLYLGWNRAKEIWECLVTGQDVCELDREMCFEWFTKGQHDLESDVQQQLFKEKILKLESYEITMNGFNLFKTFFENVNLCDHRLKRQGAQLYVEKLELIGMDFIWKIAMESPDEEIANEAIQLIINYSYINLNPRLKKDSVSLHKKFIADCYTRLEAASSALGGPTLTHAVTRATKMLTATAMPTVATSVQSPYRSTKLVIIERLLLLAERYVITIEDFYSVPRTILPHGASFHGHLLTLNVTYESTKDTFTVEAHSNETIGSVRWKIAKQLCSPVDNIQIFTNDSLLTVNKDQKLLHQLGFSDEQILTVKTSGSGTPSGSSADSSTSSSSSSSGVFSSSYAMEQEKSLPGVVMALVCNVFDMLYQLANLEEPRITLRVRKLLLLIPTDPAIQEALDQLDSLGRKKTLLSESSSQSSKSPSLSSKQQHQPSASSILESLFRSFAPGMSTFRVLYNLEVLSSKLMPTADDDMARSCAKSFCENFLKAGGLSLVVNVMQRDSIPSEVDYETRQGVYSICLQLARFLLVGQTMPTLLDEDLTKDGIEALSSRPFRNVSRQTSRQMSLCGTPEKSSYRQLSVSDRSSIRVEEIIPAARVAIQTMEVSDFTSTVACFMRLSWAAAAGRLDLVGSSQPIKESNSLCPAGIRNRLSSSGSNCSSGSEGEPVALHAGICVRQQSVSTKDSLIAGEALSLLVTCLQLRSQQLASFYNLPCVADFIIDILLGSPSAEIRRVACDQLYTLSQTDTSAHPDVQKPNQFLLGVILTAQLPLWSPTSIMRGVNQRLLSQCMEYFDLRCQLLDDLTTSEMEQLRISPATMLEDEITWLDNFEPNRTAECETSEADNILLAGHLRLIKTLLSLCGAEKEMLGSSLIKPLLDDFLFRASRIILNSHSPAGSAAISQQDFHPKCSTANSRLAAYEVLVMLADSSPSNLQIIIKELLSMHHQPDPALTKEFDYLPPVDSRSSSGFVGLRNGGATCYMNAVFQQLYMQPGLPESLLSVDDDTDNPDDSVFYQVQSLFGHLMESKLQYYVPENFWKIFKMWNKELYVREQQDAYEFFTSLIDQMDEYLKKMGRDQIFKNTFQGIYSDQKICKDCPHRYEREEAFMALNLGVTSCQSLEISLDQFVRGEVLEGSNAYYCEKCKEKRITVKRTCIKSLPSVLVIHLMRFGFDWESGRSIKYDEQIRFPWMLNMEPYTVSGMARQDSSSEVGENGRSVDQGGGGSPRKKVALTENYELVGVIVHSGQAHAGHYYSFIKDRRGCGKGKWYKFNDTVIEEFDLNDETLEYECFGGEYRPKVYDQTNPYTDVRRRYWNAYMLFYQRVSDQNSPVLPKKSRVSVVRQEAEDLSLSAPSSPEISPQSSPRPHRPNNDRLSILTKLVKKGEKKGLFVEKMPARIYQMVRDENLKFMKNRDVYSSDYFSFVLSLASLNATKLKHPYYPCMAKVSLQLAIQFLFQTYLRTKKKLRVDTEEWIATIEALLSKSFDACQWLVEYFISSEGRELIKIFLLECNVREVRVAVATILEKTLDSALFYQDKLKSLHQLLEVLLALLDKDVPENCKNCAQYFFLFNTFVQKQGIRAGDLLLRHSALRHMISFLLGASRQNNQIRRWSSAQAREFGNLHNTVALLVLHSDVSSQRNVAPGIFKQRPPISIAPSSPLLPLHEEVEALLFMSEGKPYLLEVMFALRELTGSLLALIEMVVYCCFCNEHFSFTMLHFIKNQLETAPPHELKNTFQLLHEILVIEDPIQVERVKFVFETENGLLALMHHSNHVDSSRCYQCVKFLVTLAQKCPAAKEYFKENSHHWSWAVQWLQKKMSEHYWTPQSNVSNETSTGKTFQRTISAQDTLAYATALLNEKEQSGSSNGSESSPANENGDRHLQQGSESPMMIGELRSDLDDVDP

Cl.O=C(CCl)N1CCN(Cc2ccccc2)CC1
inactive: [1] -0.21 | [2] -0.403 | [3] -0.611 | [4] -0.226 | [5] -0.511
